The values below come from PubChem BioAssay (NCI).

About 83,000 compounds went through this panel and 20% of them were active in at least one assay; those are over-represented in the sample as a whole.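 Method: cells in 96-well plates; compound added at one concentration; 48 h incubation; percent growth measured; values under 10 scored active.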 The source made the active and inactive calls.

The assay relates to KM12 colon. Kind of assay: NCI-60 one-dose screen, 48 h (100 = growth as untreated, 0 = no growth, -100 = all killed). Particulars: 10 µM unless noted.
Turning to `CSc1nc(N)n2nccc2n1`, the growth was 114% (inactive).

As for `Cc1nnc(-c2cc3c(ccc4ccccc43)oc2=O)c2cn(-c3ccc(Cl)cc3)nc12`, the growth was 94.4% (inactive).

As to `COc1ccc(CNCCCN2C(=O)c3ccc4c5c(ccc(c35)C2=O)C(=O)N(CCCNCc2ccc(OC)c(OC)c2OC)C4=O)c(OC)c1OC`, the growth is -89.9% (active).

Regarding `CCCCCCCCCCCCOC(=N)N(C)C`, the growth was 101% (inactive).

Turning to `COCC(=O)NNc1[nH]c(-c2ccc(OC)cc2)cc1C#N`, the growth is 104% (inactive).

For the compound `c1cc(C2CCCCC2)ccc1OCCCCCCN1CCNCC1`, the growth was 6.42% (active).

As for `O=C(CCCC(=O)Nc1ccc(Cn2nnc3cc(Cl)c(Cl)cc32)cc1)Nc1ccc(CN2N=NC3C=C(Cl)C(Cl)=CC32)cc1` (stereo unspecified), the growth is 79.9% (inactive).

With `COc1cc(N)c2nccc(C)c2c1OC`, the growth is 101% (inactive).

As to `COc1ccc(Cn2cc3c(c2)-c2oncc2CC3)cc1OC`, the growth is 5.46% (active).

Turning to `Brc1c(-c2ccncc2)nc2n1CCS2`, the growth is 116% (inactive).

`CCc1c(C)c2ccc(OCC(=O)N=Nc3c(O)[nH]c4ccccc34)c(C)c2oc1=O`: the growth is -23.4% (active).

With `Nc1ccc(N=Nc2ccccc2)c2cc(S(=O)(=O)O)ccc12`, the growth was 103% (inactive).

In the case of `CC(C)CSc1nc(-c2ccc(F)cc2)c(C#N)c(N2CCCCC2)n1`, the growth was 86.1% (inactive).

`Cc1ccc2c(O)c(O)cc(NC(C)CCCN)c2n1` (stereo unspecified): the growth was 109% (inactive).

Turning to `CC(C)OCC1CO1` (stereo unspecified), the growth is 98.3% (inactive).

In the case of `CC(C)(C)c1cc(C[P+](c2ccc(Cl)cc2)(c2ccc(Cl)cc2)c2ccc(Cl)cc2)cc(C(C)(C)C)c1O`, the growth is 88.9% (inactive).

On to `O=C(OCC1CC2(Cl)C(Cl)=C(Cl)C1(Cl)C2(Cl)Cl)C1C(C(=O)OCC2CC3(Cl)C(Cl)=C(Cl)C2(Cl)C3(Cl)Cl)C2(Cl)C(Cl)=C(Cl)C1(Cl)C2(Cl)Cl` (stereo unspecified), for which the growth is 101% (inactive).

On to `O=S(=O)(Cc1cccc2c(CS(=O)(=O)c3ccc(Cl)cc3)cccc12)c1ccc(Cl)cc1`, for which the growth was 88.1% (inactive).

Consider `O=C(/C=C1\C(=O)N(Cc2ccccc2)c2ccccc21)c1ccc(OCCN2CCCCC2)cc1`, for which the growth was 80.6% (inactive).

In the case of `CC(C)(C)C(=O)CCCCCCCC/C=C/CCCC(O)c1ccco1` (stereo unspecified), the growth was 113% (inactive).

Turning to `CC(=O)CCS(=O)c1ccccc1` (stereo unspecified), the growth is 97.9% (inactive).

`O=P(OCCCl)(OCCCl)C(O)c1ccccc1Cl` (stereo unspecified): the growth was 104% (inactive).

In the case of `CC1(C)C(O)NC(Cl)=C(C#N)C1(C#N)C#N` (stereo unspecified), the growth is 112% (inactive).

For the compound `COc1ccc(C(O)(c2ccccc2)C(C(=O)O)c2ccccc2)cc1` (stereo unspecified), the growth is 93.9% (inactive).

Regarding `O=C(O)CC1Cc2ccccc2C1C(=O)O` (stereo unspecified), the growth was 96.7% (inactive).

For the compound `O=c1[nH]c(=S)[nH]c(O)c1/C=C1\C=Nc2ccccc21`, the growth is 47.7% (inactive).

Turning to `O=C1NCCN1/N=C/c1c(Cl)nc2n1CCS2`, the growth is 101% (inactive).

Take `CCCC(=O)Nc1ccccc1C(=O)O`: the growth is 90.5% (inactive).

On to `CC(C)OC(=O)Nn1cnc2ccccc21`, for which the growth is 114% (inactive).

On to `O=C(NC1CCN(Cc2ccccc2)CC1)c1cc(-c2cccnc2)nc2ccc(Cl)cc12`, for which the growth was 39.2% (inactive).

On to `O=S(=O)(O)c1ccc2c(c1)Sc1cc(S(=O)(=O)O)ccc1O2`, for which the growth is 108% (inactive).

Take `CCCCCc1ccnc(CC(=O)c2ccc(OC)cc2)c1`: the growth was 99.9% (inactive).

Consider `COc1ccc(-c2nc(SCC(C)C)nc(Nc3ccc([N+](=O)[O-])cc3)c2C#N)cc1`, for which the growth is 99.9% (inactive).

On to `COc1cc2ncnc(Nc3ccc4c(cnn4C(=O)Nc4ccccc4)c3)c2cc1OC`, for which the growth was 93.5% (inactive).

`CCCCCSc1ccc2nc(NC(=O)OCC)sc2c1`: the growth was 19.7% (inactive).

On to `COc1ccc(C2=C/C(=C\c3ccc(Cl)cc3)C(=O)NN2C(=S)NN)cc1`, for which the growth was 100% (inactive).
